# Test results published in the supplement of paper PMC8728848.
# The sample as a whole holds a higher share of the strongest signals than the screen did.
# B1: GS13846A-bth-444-19-444 (Bacteroides thetaiotaomicron) (protein)
# chain: SCENEFDVSDKADSLISVTVNTLNNQAAYNVGETAQAELWIQRGGLKDASGKVQFVVDPLLLDSLNQEDKTNYELLPENCYEMTNTEFTVDKNELCGYITYHPEKILALSAYNETKYVLPLRLISNDLAINPARNTSFLAFTILEPIVHISNAGVYNINPDLTSTMDIQIGVPFTNKWDILCNLTEDLSLIDEYNQINKVNFTLLPENAYTAPESVTLQEGVSQITASYQLKNNLVPGNYILPIKIGSITASQGGVPNNSLVIDEESNVLFCIVKEGNKINKSGWEVIECSSEHAGNEATYMIDDNESTYWHCKFKNEAGSSVPPFHFIIDMKKEITIAQIDLLNRGDGAANNIKWVEFYASNNNSEWDKIGAGDFNDEGTRATFRYYVKSTKARYLKLIIPEGYGNNCPPAAIRELTVYGLEGNN
# How the values were obtained:
# Test in all cases: glycan array binding signal (z-score within array); higher = stronger binding
# Conditions in all cases: glycan notation: IUPAC condensed, linker removed
# Fuc(a1-2)Gal(b1-3)GalNAc = molecular target: Fuc(a1-2)Gal(b1-3)GalNAc
# Procedure, shortened: (§1)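 The Consortium for Functional Glycomics database supplied 3228 glycan arrays, of which those lacking an available protein sequence were dropped. The binding signal, a within-array Z-score, was averaged across arrays of the same protein sequence and across linkers. Negative scores can be read as non-binding.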
# [1] = molecular target: Fuc(a1-2)Gal(b1-3)GlcNAc(b1-3)[Fuc(a1-2)Gal(b1-3)GlcNAc(b1-6)]GalNAc
# Procedure, shortened: as §1
# [2] = molecular target: Fuc(a1-2)Gal(b1-3)[Fuc(a1-4)]GlcNAc(b1-2)Man(a1-3)[Fuc(a1-2)Gal(b1-3)[Fuc(a1-4)]GlcNAc(b1-2)Man(a1-3)]Man(b1-4)GlcNAc(b1-4)GlcNAc
# Procedure, shortened: as §1
# Fuc(a1-2)Gal(b1-4)Glc = molecular target: Fuc(a1-2)Gal(b1-4)Glc
# Procedure, shortened: as §1
# [3] = molecular target: Fuc(a1-2)Gal(b1-4)GlcNAc(b1-2)Man(a1-3)[Fuc(a1-2)Gal(b1-4)GlcNAc(b1-2)Man(a1-6)]Man(b1-4)GlcNAc(b1-4)GlcNAc
# Procedure, shortened: as §1
# [4] = molecular target: Fuc(a1-2)Gal(b1-4)GlcNAc(b1-2)[Fuc(a1-2)Gal(b1-4)GlcNAc(b1-4)]Man(a1-3)[Fuc(a1-2)Gal(b1-4)GlcNAc(b1-2)Man(a1-6)]Man(b1-4)GlcNAc(b1-4)GlcNAc
# Procedure, shortened: as §1
# [5] = molecular target: Fuc(a1-2)Gal(b1-4)GlcNAc(b1-3)[Fuc(a1-3)[Gal(b1-4)]GlcNAc(b1-6)]Gal(b1-4)Glc
# Procedure, shortened: as §1
# [6] = molecular target: Fuc(a1-2)Gal(b1-4)[Fuc(a1-3)]GlcNAc(b1-2)[Fuc(a1-2)Gal(b1-4)[Fuc(a1-3)]GlcNAc(b1-4)]Man(a1-3)[Fuc(a1-2)Gal(b1-4)[Fuc(a1-3)]GlcNAc(b1-2)Man(a1-6)]Man(b1-4)GlcNAc(b1-4)GlcNAc
# Procedure, shortened: as §1
# Fuc(a1-2)Gal6S(b1-4)Glc = molecular target: Fuc(a1-2)Gal6S(b1-4)Glc
# Procedure, shortened: as §1
# [7] = molecular target: Fuc(a1-2)[Gal(a1-3)]Gal(b1-3)GlcNAc(b1-2)Man(a1-3)[Fuc(a1-2)[Gal(a1-3)]Gal(b1-3)GlcNAc(b1-2)Man(a1-6)]Man(b1-4)GlcNAc(b1-4)GlcNAc
# Procedure, shortened: as §1
# [8] = molecular target: Gal(a1-3)[Gal(a1-4)]Gal(b1-4)GlcNAc
# Procedure, shortened: as §1
# [9] = molecular target: Gal(a1-4)Gal(b1-4)GlcNAc(b1-3)Gal(b1-4)Glc
# Procedure, shortened: as §1
# [10] = molecular target: Gal(b1-3)GlcNAc(b1-2)Man(a1-3)[Gal(b1-3)GlcNAc(b1-2)Man(a1-6)]Man(b1-4)GlcNAc(b1-4)GlcNAc
# Procedure, shortened: as §1
# [11] = molecular target: Gal(b1-3)GlcNAc(b1-2)Man(a1-3)[Gal(b1-3)GlcNAc(b1-2)Man(a1-6)]Man(b1-4)GlcNAc(b1-4)[Fuc(a1-6)]GlcNAc
# Procedure, shortened: as §1
# [12] = molecular target: Gal(b1-3)GlcNAc(b1-2)[Gal(b1-3)GlcNAc(b1-6)]Man(a1-6)[Gal(b1-3)GlcNAc(b1-2)Man(a1-3)]Man(b1-4)GlcNAc(b1-4)GlcNAc
# Procedure, shortened: as §1
# [13] = molecular target: Gal(b1-3)GlcNAc(b1-3)Gal(b1-4)[Fuc(a1-3)]GlcNAc
# Procedure, shortened: as §1
# [14] = molecular target: Gal(b1-4)GlcNAc(b1-2)Man(a1-3)[GlcNAc(b1-4)][Gal(b1-4)GlcNAc(b1-2)Man(a1-6)]Man(b1-4)GlcNAc(b1-4)GlcNAc
# Procedure, shortened: as §1
# [15] = molecular target: Gal(b1-4)GlcNAc(b1-2)Man(a1-6)Man(b1-4)GlcNAc(b1-4)GlcNAc
# Procedure, shortened: as §1
# [16] = molecular target: Gal(b1-4)GlcNAc(b1-3)Gal(b1-4)GlcNAc(b1-3)Gal(b1-4)GlcNAc(b1-3)Gal(b1-4)GlcNAc(b1-2)Man(a1-3)[Gal(b1-4)GlcNAc(b1-3)Gal(b1-4)GlcNAc(b1-3)Gal(b1-4)GlcNAc(b1-3)Gal(b1-4)GlcNAc(b1-2)Man(a1-6)]Man(b1-4)GlcNAc(b1-4)[Fuc(a1-6)]GlcNAc
# Procedure, shortened: as §1
# [17] = molecular target: Gal(b1-4)GlcNAc(b1-3)Gal(b1-4)GlcNAc(b1-6)[Gal(b1-3)]GalNAc
# Procedure, shortened: as §1
# Gal(b1-6)Gal = molecular target: Gal(b1-6)Gal
# Procedure, shortened: as §1
# Gal3S6S(b1-4)GlcNAc = molecular target: Gal3S6S(b1-4)GlcNAc
# Procedure, shortened: as §1
# Gal3S6S(b1-4)GlcNAc6S = molecular target: Gal3S6S(b1-4)GlcNAc6S
# Procedure, shortened: as §1
# Gal6S(b1-3)GlcNAc = molecular target: Gal6S(b1-3)GlcNAc
# Procedure, shortened: as §1
# Gal6S(b1-3)GlcNAc6S = molecular target: Gal6S(b1-3)GlcNAc6S
# Procedure, shortened: as §1
# Gal6S(b1-4)Glc = molecular target: Gal6S(b1-4)Glc
# Procedure, shortened: as §1
# Gal6S(b1-4)Glc6S = molecular target: Gal6S(b1-4)Glc6S
# Procedure, shortened: as §1
# Gal6S(b1-4)GlcNAc = molecular target: Gal6S(b1-4)GlcNAc
# Procedure, shortened: as §1
# Gal6S(b1-4)GlcNAc6S = molecular target: Gal6S(b1-4)GlcNAc6S
# Procedure, shortened: as §1
# [18] = molecular target: GalNAc(a1-3)GalNAc(b1-3)Gal(a1-4)Gal(b1-4)GlcNAc
# Procedure, shortened: as §1
# GalNAc(b1-4)Gal(b1-4)Glc = molecular target: GalNAc(b1-4)Gal(b1-4)Glc
# Procedure, shortened: as §1
# GalNAc6S(b1-4)GlcNAc = molecular target: GalNAc6S(b1-4)GlcNAc
# Procedure, shortened: as §1
# Glc(b1-4)Glc = molecular target: Glc(b1-4)Glc
# Procedure, shortened: as §1
# [19] = molecular target: GlcA3S(b1-3)Gal(b1-4)GlcNAc(b1-2)Man
# Procedure, shortened: as §1
# [20] = molecular target: GlcA3S(b1-3)Gal(b1-4)GlcNAc(b1-3)Gal(b1-4)Glc
# Procedure, shortened: as §1
# [21] = molecular target: GlcNAc(a1-3)Gal(b1-4)GlcNAc
# Procedure, shortened: as §1
# [22] = molecular target: GlcNAc(a1-6)Gal(b1-4)GlcNAc
# Procedure, shortened: as §1
# [23] = molecular target: GlcNAc(b1-3)Gal(b1-4)GlcNAc(b1-3)Gal(b1-4)GlcNAc(b1-2)Man(a1-3)[GlcNAc(b1-3)Gal(b1-4)GlcNAc(b1-3)Gal(b1-4)GlcNAc(b1-2)Man(a1-6)]Man(b1-4)GlcNAc(b1-4)[Fuc(a1-6)]GlcNAc
# Procedure, shortened: as §1
# [24] = molecular target: GlcNAc(b1-4)Gal(b1-4)GlcNAc
# Procedure, shortened: as §1
# [25] = molecular target: Neu5Ac(a2-3)Gal(b1-4)GlcNAc(b1-2)Man(a1-3)[Neu5Ac(a2-3)Gal(b1-4)GlcNAc(b1-2)Man(a1-6)]Man(b1-4)GlcNAc(b1-4)[Fuc(a1-6)]GlcNAc
# Procedure, shortened: as §1
# [26] = molecular target: Neu5Ac(a2-3)Gal(b1-4)GlcNAc(b1-3)Gal(b1-4)GlcNAc(b1-3)Gal(b1-4)GlcNAc
# Procedure, shortened: as §1
# [27] = molecular target: Neu5Ac(a2-3)Gal(b1-4)GlcNAc(b1-3)Gal(b1-4)GlcNAc(b1-3)Gal(b1-4)GlcNAc(b1-2)Man(a1-3)[Neu5Ac(a2-3)Gal(b1-4)GlcNAc(b1-3)Gal(b1-4)GlcNAc(b1-3)Gal(b1-4)GlcNAc(b1-2)Man(a1-6)]GalNAc
# Procedure, shortened: as §1
# [28] = molecular target: Neu5Ac(a2-3)Gal(b1-4)GlcNAc(b1-3)Gal(b1-4)GlcNAc(b1-3)[Neu5Ac(a2-3)Gal(b1-4)GlcNAc(b1-3)Gal(b1-4)GlcNAc(b1-6)]GalNAc
# Procedure, shortened: as §1
# [29] = molecular target: Neu5Ac(a2-3)Gal(b1-4)[Fuc(a1-3)]GlcNAc(b1-3)Gal(b1-4)GlcNAc
# Procedure, shortened: as §1
# [30] = molecular target: Neu5Ac(a2-3)Gal6S(b1-4)GlcNAc
# Procedure, shortened: as §1
# [31] = molecular target: Neu5Ac(a2-6)Gal(b1-4)GlcNAc(b1-2)Man(a1-3)Man(b1-4)GlcNAc(b1-4)GlcNAc
# Procedure, shortened: as §1
# [32] = molecular target: Neu5Ac(a2-6)Gal(b1-4)GlcNAc(b1-2)Man(a1-6)[Gal(b1-4)GlcNAc(b1-2)Man(a1-3)]Man(b1-4)GlcNAc(b1-4)GlcNAc
# Procedure, shortened: as §1
# [33] = molecular target: Neu5Ac(a2-6)Gal(b1-4)GlcNAc(b1-6)[Gal(b1-3)]GalNAc
# Procedure, shortened: as §1
# [34] = molecular target: Neu5Ac(a2-6)GlcNAc(b1-4)GlcNAc
# Procedure, shortened: as §1
# [35] = molecular target: Neu5Gc(a2-8)Neu5Gc(a2-6)Gal(b1-4)GlcNAc
# Procedure, shortened: as §1
binder,measurement,setting,value
B1,glycan array binding signal (z-score),Fuc(a1-2)Gal(b1-3)GalNAc,-0.247
same,glycan array binding signal (z-score),[1],-0.101
same,glycan array binding signal (z-score),[2],-0.423
same,glycan array binding signal (z-score),Fuc(a1-2)Gal(b1-4)Glc,-0.176
same,glycan array binding signal (z-score),[3],0.384
same,glycan array binding signal (z-score),[4],-0.079
same,glycan array binding signal (z-score),[5],0.069
same,glycan array binding signal (z-score),[6],-0.407
same,glycan array binding signal (z-score),Fuc(a1-2)Gal6S(b1-4)Glc,-0.234
same,glycan array binding signal (z-score),[7],-0.305
same,glycan array binding signal (z-score),[8],2.7
same,glycan array binding signal (z-score),[9],-0.018
same,glycan array binding signal (z-score),[10],0.242
same,glycan array binding signal (z-score),[11],3.4
same,glycan array binding signal (z-score),[12],-0.163
same,glycan array binding signal (z-score),[13],0.028
same,glycan array binding signal (z-score),[14],-0.238
same,glycan array binding signal (z-score),[15],-0.133
same,glycan array binding signal (z-score),[16],0.486
same,glycan array binding signal (z-score),[17],-0.308
same,glycan array binding signal (z-score),Gal(b1-6)Gal,-0.188
same,glycan array binding signal (z-score),Gal3S6S(b1-4)GlcNAc,6.47
same,glycan array binding signal (z-score),Gal3S6S(b1-4)GlcNAc6S,6.71
same,glycan array binding signal (z-score),Gal6S(b1-3)GlcNAc,7.3
same,glycan array binding signal (z-score),Gal6S(b1-3)GlcNAc6S,6.28
same,glycan array binding signal (z-score),Gal6S(b1-4)Glc,3.68
same,glycan array binding signal (z-score),Gal6S(b1-4)Glc6S,12.7
same,glycan array binding signal (z-score),Gal6S(b1-4)GlcNAc,4.8
same,glycan array binding signal (z-score),Gal6S(b1-4)GlcNAc6S,8.87
same,glycan array binding signal (z-score),[18],-0.175
same,glycan array binding signal (z-score),GalNAc(b1-4)Gal(b1-4)Glc,0
same,glycan array binding signal (z-score),GalNAc6S(b1-4)GlcNAc,5.49
same,glycan array binding signal (z-score),Glc(b1-4)Glc,-0.32
same,glycan array binding signal (z-score),[19],-0.266
same,glycan array binding signal (z-score),[20],-0.082
same,glycan array binding signal (z-score),[21],-0.214
same,glycan array binding signal (z-score),[22],-0.052
same,glycan array binding signal (z-score),[23],0.103
same,glycan array binding signal (z-score),[24],-0.193
same,glycan array binding signal (z-score),[25],-0.407
same,glycan array binding signal (z-score),[26],0.067
same,glycan array binding signal (z-score),[27],-0.089
same,glycan array binding signal (z-score),[28],-0.336
same,glycan array binding signal (z-score),[29],-0.205
same,glycan array binding signal (z-score),[30],-0.129
same,glycan array binding signal (z-score),[31],-0.287
same,glycan array binding signal (z-score),[32],-0.298
same,glycan array binding signal (z-score),[33],1.86
same,glycan array binding signal (z-score),[34],0.027
same,glycan array binding signal (z-score),[35],-0.262
